Source: PubChem BioAssay
This excerpt belongs to a sample that is enriched for hits.
TbREL1 primary – TbREL1 inhibition, primary screen; P86926; inhibition, % at 9.66 µM; AID 1117264; 89,000 tested, 0.49% active; TbREL1 RNA ligation, FRET fluorescence;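 active = inhibition above the mean inhibition across all screened compounds plus 3 SD, cut at about 11% in these data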;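 note: 0% = plate median of test wells and 100% = NSC42067 control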
Target sequence (P86926 whole entry, looked up): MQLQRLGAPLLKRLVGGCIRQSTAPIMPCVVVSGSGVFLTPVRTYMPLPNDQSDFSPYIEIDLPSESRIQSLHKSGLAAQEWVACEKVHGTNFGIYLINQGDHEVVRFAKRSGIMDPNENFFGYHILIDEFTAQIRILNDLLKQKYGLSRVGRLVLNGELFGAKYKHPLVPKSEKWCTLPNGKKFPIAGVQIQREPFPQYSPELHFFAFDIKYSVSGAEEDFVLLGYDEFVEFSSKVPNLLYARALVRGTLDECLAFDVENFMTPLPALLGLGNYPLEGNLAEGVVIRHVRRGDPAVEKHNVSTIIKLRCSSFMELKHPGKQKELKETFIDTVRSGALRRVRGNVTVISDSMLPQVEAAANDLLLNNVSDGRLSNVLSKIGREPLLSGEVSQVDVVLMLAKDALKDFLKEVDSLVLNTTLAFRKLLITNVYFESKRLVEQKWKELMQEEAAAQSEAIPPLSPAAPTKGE
The depositor's hits bear a star.

SMILES | TbREL1 primary
Cc1c(NC(=O)CN2CCN(c3ccccc3)CC2)c(=O)n(-c2ccccc2)n1C | 3
COc1cc(OC)cc(-n2nnnc2SCC(=O)Nc2ccc(C(C)=O)cc2)c1 | -1
COCCNC(=O)c1cc(-c2ccc(-c3ccccc3)cc2)nc2ccccc12 | -3
CCCOc1ccc(F)cc1-c1cc(C(=O)Nc2ccc(OC)c(OC)c2)[nH]n1 | 16*
CNC(=O)CC1C(=O)N(C)C(=S)N1NC(=O)c1ccc(Cl)cc1 (stereo unspecified) | 2
CC(C)Oc1ccc(CNCCC2(C(C)C)CCOC(C)(C)C2)cc1 (stereo unspecified) | 2
O=C(NCC(c1ccccc1)c1ccccc1)[C@H](Cc1ccccc1)NC1(C(=O)NC2CCCCC2)CCC1 | -3
O=C(NCCNC(=O)c1ccccn1)c1ccc(Cl)cc1 | 3
C[C@@H](NC(=O)Cn1cnc2c(OCc3ccccc3)ncnc21)c1cccc2ccccc12 | -4
O=C(Nc1sc2c(c1C(=O)O)CCCC2)C(=O)N1CCOCC1 | 2
COc1cc(C(=O)NNC(=O)c2ccc(NC(C)=O)cc2)cc(OC)c1OC | 1
CCOc1cc(/C=N/Nc2nncc(-c3ccccc3)n2)ccc1O | 0
COc1ccc(S(=O)(=O)N2CCC(C(=O)N3CCCCC3)CC2)cc1 | 2
Cc1ccc(C(=O)CCC(=O)Nc2ncccc2O)cc1 | -2
C=CCOC(=O)C1=C[C@H](c2cn(C(C)=O)c3ccccc23)C[C@H](OCCCCO)O1 | -2
COc1ccc(NC(=O)CC2C(=O)N(c3ccc(OC)cc3)C(=O)N2CCN2CCN(C)CC2)cc1 (stereo unspecified) | -1
O=C(OCc1cn(Cc2ccccc2Cl)nn1)N1CCOCC1 | 4
O=C1c2ccccc2-c2nccnc21 | -1
OC(COC(c1ccc(Cl)cc1)c1ccc(Cl)cc1)CN1CCCC1 (stereo unspecified) | 5
O=C(CSc1nnc(NC(=O)c2ccco2)s1)Nc1ccc(F)cc1 | 4
COc1cc2c(cc1OC)CN(c1ccc(C(F)(F)F)cn1)CC2 | 4
Nc1cccc(Nc2ccccc2)c1 | -2
CC1(c2ccccc2)NC(=O)N(CC(=O)Nc2ccc(Cl)c(S(=O)(=O)N3CCCCC3)c2)C1=O (stereo unspecified) | -2
COc1ccc(S(=O)(=O)N2CCCC(C(=O)NC3CCCCC3)C2)cc1 (stereo unspecified) | -2
COc1ccc(NC(=O)C2Cc3c(-c4ccc(Cl)cc4)ccnc3O2)cn1 (stereo unspecified) | -1
SMILES | TbREL1 primary
CCCCNc1c(-c2ccc(SC3CCCCC3)c(OC)c2)nc2ccc(Cl)cn12 | 25*
CC(C)(CNC(=O)C1c2ccccc2-c2ccccc21)N1CCOCC1 | -3
Cc1ccc2nc(-c3ccccc3)c(Cc3cccc(F)c3)n2c1 | 1
O=C(O)CN1C(=O)C2C3C=CC(C2C1=O)C1C(=O)N(CC(=O)O)C(=O)C31 (stereo unspecified) | 4
O=C(NC(=S)Nc1cc(Cl)ccc1N1CCOCC1)c1ccccc1[N+](=O)[O-] | -4
CSc1ncccc1C(=O)OCc1c(F)cccc1Cl | 2
COc1ccc(CC(=O)NNC(=O)CSc2ccc(C)cc2)cc1 | -1
CC(C)C[C@H]1CN=C(Nc2ccccc2)N1CCC1CCCC1 | 11
CCOC(=O)C(C)n1cnc2c(oc3ccccc32)c1=O (stereo unspecified) | 17*
O=C(CCNc1ccc(Cl)cc1)c1cccs1 | -3
CCOC(=O)[C@]12CCCC3=C1N(CCC3)C(=O)[C@@H](CC(=O)NCc1ccccc1)C2 | 0
Cc1ccc(CNc2ccc3nnc(-c4ccccc4)n3n2)cc1 | 11*
CC(C)n1ncc2c(C(=O)N3CCN(Cc4ccc(Cl)s4)CC3)cc(C3CC3)nc21 | -2
OCc1ccnc2c(O)cccc12 | 0
CN(CCC#N)C(=O)COC(=O)c1c2c(nc3ccccc13)/C(=C/c1ccco1)CC2 | 21*
O=C(/C=C/c1cn(-c2ccccc2)nc1-c1cccnc1)NCCN1CCOCC1 | 2
CC(C)c1ccc(NC(=O)CSc2nnc(-c3ccco3)n2C)cc1 | 3
Cc1cccc(NC(=O)C2CCCN2C(=O)NC2CCCCC2)c1 (stereo unspecified) | -2
O=C(N/N=C/c1ccc(OC(=O)c2cccc(Br)c2)cc1)c1cccnc1 | 0
Cc1ccccc1CN1CCCCC(NC(=O)c2ccc(COc3ccccc3)cc2)C1=O (stereo unspecified) | 0
CC(=O)c1ccc(N2CCN(S(=O)(=O)c3ccc4c(c3)C(Cl)(Cl)C(=O)N4)CC2)cc1 | 11*
CCCCC[C@H](C)N1C[C@H](COCc2ccccc2)Oc2cc(N3CC[C@H](N(C)C)C3)ccc2S1(=O)=O | 2
CN(C)c1ncc(C2=C(Cl)C(=O)C(N3CCCC3)=C(Cl)C2=O)s1 | 69*
Oc1ccc(Cl)c2cccnc12 | 1
O=C(CSc1nnc(Cn2c(=O)sc3ccccc32)n1-c1ccccc1)N1CCCCCC1 | 12*
SMILES | TbREL1 primary
Cc1ccc(-c2nnc3n2N=C(c2ccc(Br)cc2)CS3)cc1 | 6
O=C(c1ccc(Br)o1)N1CCN(Cc2ccc3c(c2)OCO3)CC1 | 27*
O=C(CNC(=O)c1ccc(Br)o1)Nc1cccc(S(=O)(=O)N2CCCC2)c1 | 4
C=CCc1cccc(CNc2ccc(Br)cc2)c1O | -3
N#Cc1cnc(SCC(=O)c2ccccc2)nc1N | -2
O=S(=O)(O)c1cc(O)c2cc(Nc3ccccc3)ccc2c1 | 14*
O=C(CN(CCc1ccccc1)S(=O)(=O)c1ccc(Cl)s1)N1CCOCC1 | -1
COc1ccc(Nc2nc(NCc3ccco3)nc(N)c2[N+](=O)[O-])cc1 | 0
O=S(=O)(c1ccc(Cl)cc1)N1CCN(c2nc(C(F)(F)F)nc3ccccc23)CC1 | 0
CC(=O)c1c(C)nn(CCC(=O)O)c1C | 1
Cc1c(NC(=O)CN2CC(C)OC(C)C2)c(=O)n(-c2ccccc2)n1C (stereo unspecified) | 13*
CCCCCC(=O)N1CC2(CC(c3cccc(NC(=O)CC)c3)=NO2)C[C@H]1C(N)=O (stereo partly specified) | 0
Nc1ccc(C(=O)O)cc1[N+](=O)[O-] | 0
CC(C)(C)c1ccc(-c2nnc3n2N=C(c2ccc(-c4ccccc4)cc2)CS3)cc1 | 0
COc1cc(NCc2ccccc2)c2ncn(Cc3ccccc3)c2c1 | 4
CC1(Cc2ccccc2OC(F)(F)F)C(=O)Nc2ccc(-c3ccsc3)cc21 (stereo unspecified) | 4
CCN(C(=O)CSc1nccn1C)c1cccc2ccccc12 | -2
O=C1CC(=O)N(Cc2ccco2)C(=O)N1 | 70*
COc1cccc(C(=O)Nc2ccc(F)c(F)c2F)c1 | 2
CCOC(=O)c1cc(-c2cccc(O)c2)oc1C | -2
COc1ccc(C(=O)NN)cc1COc1ccc(Br)cc1 | 6
COCC(=O)N/N=C(\C)CC(=O)Nc1ccccc1C(N)=O | 2
CC(O)(c1ccc(F)c(F)c1)c1nc(-c2ccc(S(C)(=O)=O)cc2)cs1 (stereo unspecified) | 2
CCOC(=O)Cc1nnc(NC(=O)COc2ccc(C)cc2)s1 | 0
O=c1c(OC2OC(CO)C(O)C(O)C2O)c(-c2ccc(O)c(O)c2)oc2cc(O)cc(O)c12 (stereo unspecified) | 92*
Nc1nc(Nc2cccc(Cl)c2)nc(NCc2ccco2)c1[N+](=O)[O-] | 11*
